# Test results: PubChem BioAssay AID2275 (Broad Institute, 2010)
# Hit rate of the full screen: of about 30,000 compounds, about 190 (0.63%) were called active. The sample as a whole holds a higher share of actives than the screen did. A number with no mark means an inactive call. Cut-off read from the data, not from the text of the source: active = viability loss activity score above about 50%; inconclusive = no clear call, values can overlap the other calls; inactive = below about 35%.
# Assay: cytotoxicity in HRASV12-transformed BJ fibroblasts – cell-based, luminescence, CellTiterGlo ATP, primary screen (AID 2275);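 note: higher score means fewer live cells and less ATP luminescence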
# Conditions: BJeLR fibroblasts viability, 48 h, stronger effect = higher value, HRASV12, hTERT and SV40 LT/ST transformed, concentration not given here
row,SMILES,viability loss activity score
1,CC(C)c1ccc(S(=O)(=O)N2CCN(S(=O)(=O)c3ccc(C(C)C)cc3)C(C)C2)cc1 (centres undefined),4.1%
2,COc1ccc(C(=O)OC2=C(c3ccccc3)C(=O)c3ccccc3C2=O)cc1,-6.2%
3,Nn1c(C(=O)N2CCCC2)nc2ccccc2c1=O,-0.611%
4,Cc1cc(C(C)(C)C)cc(S(=O)(=O)Nc2ccc(C(=O)N3CCC(C)CC3)cc2)c1C,-6.82%
5,Cc1ccc(OCC(=O)Nc2ccc(-c3nn4c(C)nnc4s3)cc2)cc1,-1.91%
6,CCC(Sc1nc2ccsc2c(=O)n1Cc1ccccn1)C(=O)Nc1cccc(OC)c1 (centres undefined),-2.12%
7,COC(=O)C1=C(N)Oc2cc(C)oc(=O)c2C1c1cccnc1 (centres undefined),-1.16%
8,Cc1ccc(S(=O)(=O)c2no[n+]([O-])c2S(=O)(=O)c2ccc(C)cc2)cc1,62% (active)
9,CCCN(C(=O)CCc1nc(-c2ccccc2F)no1)c1ccccc1C,14.3%
10,CC(C)N(Cc1nc(-c2ccccc2)no1)C(=O)CCc1ccccc1,-7.42%
11,Cc1ccc(-n2cc(-c3ccccc3)c3c(NN4CCOCC4)ncnc32)cc1Cl,0.765%
12,O=C(NC1CCCC1)c1cc(-c2ccc(Br)cc2)on1,-5.17%
13,C[C@@H]1CN([C@H](C)CO)C(=O)c2cc(NS(=O)(=O)c3ccc(Cl)cc3)ccc2O[C@@H]1CN(C)CC1CCCCC1,-2.47%
14,CC(C)(C)NC(=S)N1CCn2cccc2C1c1ccccc1F (centres undefined),-3.87%
15,COc1ccc(/C=C2\SC(=O)N(c3ccc(C)cc3)C2=O)cc1,-2.92%
16,CC(=O)N(c1nc(-c2cc3ccccc3oc2=O)cs1)c1cccc(C)c1C,5.58%
17,COc1ccc(-c2nn(-c3ccc(C)c(Cl)c3)c3c2cnc2ccc(F)cc23)cc1OC,-4.15%
18,COc1cc2c(C(=O)N3CCN(c4ccccc4)CC3)cn(CC(C)C)c(=O)c2cc1OC,-11.1%
19,COc1ccc(S(=O)(=O)Nc2cccc3c2O[C@@H](CN(C)Cc2ccc(-c4ccccc4)cc2)[C@H](C)CN([C@H](C)CO)C3=O)cc1,1.26%
20,N=c1n(CC(=O)c2ccc(Cl)c(Cl)c2)c2ccccc2n1Cc1ccccc1,0.84%
21,CC(=O)NC(c1ccccc1)c1ccc2cccnc2c1O (centres undefined),76.4% (active)
22,Cc1cccc(C)c1N=C1Oc2ccccc2NC1(C)c1ccccn1 (centres undefined),-0.212%

row,SMILES,viability loss activity score
1,NC1=NC(=O)C(Cc2cccc(Cl)c2)S1 (centres undefined),-0.141%
2,COc1ccc(/C=C/C(=O)O[C@@H]2[C@@H](OC(=O)/C=C/c3ccc(OC)cc3)[C@H](C)O[C@@H](O[C@H]3[C@@H]4C=CO[C@@H](O[C@@H]5O[C@H](CO)[C@@H](O)[C@H](O)[C@H]5O)[C@@H]4[C@@]4(CO)O[C@@H]34)[C@@H]2OC(C)=O)cc1,-3.51%
3,COc1cc2c(c(OC)c1)C(c1ccccc1OC)CC(=O)N2 (centres undefined),0.526%
4,C[C@@H]1CN([C@H](C)CO)C(=O)c2cc(NS(=O)(=O)c3cccs3)ccc2O[C@@H]1CN(C)Cc1ccc(C(F)(F)F)cc1,0.614%
5,CC(C)(C)c1cc(C(=O)Oc2ccc(Cl)cc2)n(Cc2ccccc2)n1,4.03%
6,CSc1nc(COc2ccc(C(C)(C)C)cc2)nc(-n2cccc2)c1C#N,-2.33%
7,CC(C)NC(=O)Cn1c2ccccc2c2cn[nH]c(=O)c21,-1.32%
8,C=CC1(C)C=C2CCC3C(C)(C)C(O[C@@H]4O[C@@H](CO)[C@H](O)[C@H]4O)CCC3(C)C2CC1O[C@@H]1O[C@H](C)[C@@H](OC)[C@H](O)[C@H]1O (some centres undefined),-5.62%
9,COc1ccc(-c2coc3c(C)c4oc(=O)c5cc(OC)ccc5c4cc23)cc1,-3.61%
10,C/C=C(/C)C(=O)O[C@H]1CC(C)(C)C[C@H]2C3=CCC4[C@@]5(C)CC[C@H](O[C@@H]6O[C@H](C(=O)O)[C@@H](O[C@@H]7O[C@H](CO)[C@H](O)[C@H](O)[C@H]7O[C@@H]7O[C@H](CO)[C@@H](O)[C@H](O)[C@H]7O)[C@H](O)[C@H]6O[C@@H]6O[C@@H](C)[C@H](O)[C@@H](O)[C@H]6O)C(C)(C)C5CC[C@@]4(C)[C@]3(C)[C@@H](OC(C)=O)[C@@H](O)[C@@]12COC(C)=O (some centres undefined),72.5% (active)
11,COC(=O)C1=C(C)NC2=C(C(=O)c3ccccc32)C1c1ccc(OC)cc1 (centres undefined),-2.35%
12,CNC(=O)NC(=O)CSc1ncnc2sc(-c3ccccc3)cc12,7.62%
13,C/C=C(/C)C(=O)O[C@H]1CC(C)(C)C[C@H]2C3=CCC4[C@@]5(C)CC[C@H](O[C@@H]6O[C@H](C(=O)O)[C@@H](O[C@@H]7O[C@H](CO)[C@H](O)[C@H](O)[C@H]7O[C@@H]7O[C@H](CO)[C@@H](O)[C@H](O)[C@H]7O)[C@H](O)[C@H]6O[C@@H]6O[C@@H](C)[C@H](O)[C@@H](O)[C@H]6O)C(C)(C)C5CC[C@@]4(C)[C@]3(C)[C@@H](O)[C@@H](O)[C@@]12CO (some centres undefined),104% (active)
14,CCc1ccc(NC(=O)c2sc3[nH]c(=O)c(C(=O)O)cc3c2N)cc1,-3.87%
15,Cc1ccccc1OC1C(=O)N(CCc2ccc(F)cc2)C1c1ccc2c(c1)OCO2 (centres undefined),0.258%
16,CC(C)c1ccc(NC(=O)c2ccc(NS(=O)(=O)c3cccs3)cc2)cc1,11.3%
17,Cc1ccc(Cl)cc1N(C)C(=O)c1cc2c(-c3ccc(Cl)cc3)nn(C)c2s1,-0.32%
18,Cc1ccc(S(=O)(=O)N2CCCC2)cc1-c1nnc2c3ccccc3c(C)nn12,2.21%
19,CC1(C)CC[C@]2(C(=O)O)CC[C@]3(C)C(=CCC4[C@@]5(C)CC[C@H](OC6O[C@H](CO)[C@@H](O)[C@H](O[C@@H]7O[C@H](CO)[C@@H](O)[C@H](O)[C@H]7O)[C@H]6O)C(C)(C)C5CC[C@]43C)[C@@H]2C1 (some centres undefined),17.9%
20,COCCn1cc(C(=O)NC2CCCCCC2)c2c3ccccc3n(C)c2c1=O,2.88%
21,CCOC(=O)C1C=C2C(=O)N3C=CC=CC3N=C2N(C(C)C)C1=NC(C)=O (centres undefined),-1.61%
22,C[C@@H]1CN([C@@H](C)CO)C(=O)c2cccc(NC(=O)Nc3ccc(C(F)(F)F)cc3)c2O[C@@H]1CN(C)S(=O)(=O)c1ccc(F)cc1,-0.826%
